Source: PubChem (National Center for Advancing Translational Sciences (NCATS))
TGFb inhibitor: TGF-b pathway inhibition. HepG2 CAGA-GFP TGF-b/SMAD3 reporter, GFP fluorescence, 18 h; TGF-beta stimulated, 500 pg/mL final. Potency, µM (doses to about 46.1 µM), without a hit: at the top dose activity, negative = inhibition, usual class: inhibitors. hit rate 1.2% among 410,000; further: on the % scale 0 is the no-effect control and ±100 the full control effect; nearly all actives have a fitted effect of over 65% in size
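HEPG2 CAGA-GFP reporter cells (1000/well, DMEM with 1% FBS) received compounds, then recombinant TGF-beta at 500 pg/mL final for 18 hours at 37 degrees C. Per-cell GFP summed per well was normalised to unstimulated and stimulated DMSO controls before curve fitting.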
HepG2 viability: counter-screen for TGF-b inhibitors: cytotoxicity in HepG2 cells. AID 588856. hit rate 0.76% among 410,000. HepG2 CAGA-GFP viability, ATP luminescence, 18 h. Potency, µM (series often up to 46.1 µM), for inactives: at the highest dose activity change, negative = cytotoxicity, actives largely listed as cytotoxic
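CellTiter-Glo luminescence gave cytotoxicity after 18 hours at 37 degrees C. The cells were HepG2 CAGA-GFP in 1% FBS DMEM, stimulated with 500 pg/mL TGF-beta after compound addition. %Activity was normalised to no-cell wells (complete cell-killing) and DMSO (no toxicity), and curves were fitted and classified.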
KB-V1 MDR tox: KB-V1 MDR subline cytotoxicity; AID 1347076; KB-V1 MDR cells viability, CellTiter-Glo, 72 h; Potency, µM (top dose mostly 46.1 µM), most hits filed as cytotoxic; hit rate 3.4% among 400,000; further: on the % scale 0 is the no-effect control and ±100 the full control effect; nearly all actives have a fitted effect of over 60% in size
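KB-V1 cells (P-gp-expressing MDR subline of KB-3-1) in phenol-red-free DMEM with 10% FBS were exposed to library compounds over a concentration series for 72 h at 37 degrees C. Viability read by CellTiter-Glo luminescence; concentration-effect curves fitted after normalization.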
S2 tox: cell viability loss in ATXN counter-screen; S2 cells (HEK-293 line with an ATXN2-luciferase reporter) viability, CellTiter-Fluor protease fluorescence, 24 h; hit rate 0.49% among 400,000; Potency, µM (doses to about 56.7 µM), usual class: cytotoxic; further: nearly all actives have a fitted effect of over 40% in size
ATXN2 expr inh: ATXN2 expression inhibition; HEK-293 ATXN2-luciferase reporter, luminescence, 24 h; Potency, µM (top dose mostly 57 µM), for the others: at the highest dose activity change, negative = inhibition, most hits filed as inhibitors; hit rate 0.72% among 360,000; AID 1745845; further: on the % scale 0 is the no-effect control and ±100 the full control effect; nearly all actives have a fitted effect of over 55% in size
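qHTS (up to 57 uM final) was run with 24 h compound exposure of reporter cells at 37 °C. Each well was multiplexed: SteadyGlo luminescence measured ATXN2-luciferase expression after a fluorogenic Gly-Phe-AFC viability readout (25 uM final).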
KB-3-1 cytotox: KB-3-1 parental cell cytotoxicity; Potency, µM (highest dose often 46.1 µM), most hits filed as cytotoxic; hit rate 1.4% among 400,000; KB-3-1 viability, CellTiter-Glo ATP luminescence, 72 h; further: on the % scale 0 is the no-effect control and ±100 the full control effect; nearly all actives have a fitted effect of over 60% in size
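Parental KB-3-1 adenocarcinoma cells in phenol-red-free DMEM with 10% FBS were pin-treated with compounds at several concentrations, incubated 72 h at 37 °C, and viability read by CellTiter-Glo luminescence; concentration-effect curves were fitted after normalization.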
An asterisk follows results filed as active; i = inactive; ? = inconclusive; / = no result shown. In the library only some 5.9% were active in any assay of this set; here they are far more common. The call rests on the fitted dose curve; in most records, active means well fitted curve in the direction sought with a large enough effect; inconclusive means small, poorly fitted or top-dose-only effect, or another doubt; inactive means no such curve, though single readings can be large; an effect the other way counts as inactive or inconclusive. Potency means the concentration at half of the fitted maximal effect.

SMILES | TGFb inhibitor | HepG2 viability | KB-V1 MDR tox | S2 tox | ATXN2 expr inh | KB-3-1 cytotox
CC(C)C(c1nnnn1C1CCCC1)N1c2ccccc2CC1C (stereo not given) | 9% | -20% | 15µM* | i | -6% | i
c1ccc(-c2c(-c3ccccc3)n(Cc3ccco3)c3ncnc(NCCCn4ccnc4)c23)cc1 | ? | 20µM* | ? | / | ? | ?
Cc1ccc(-n2nnnc2SCC(=O)N2CCCCC2)cc1 | -1% | 3% | 9.2µM* | i | 19% | i
Cc1cccc(NC(=O)Cn2nc(C)c3nn(-c4ccc(Cl)cc4)c(C)c3c2=O)c1C | -24% | -19% | / | / | / | /
Cc1cccc(N(C)S(=O)(=O)c2ccc(-c3cc(C)no3)s2)c1 | 11µM* | -27% | ? | i | 12% | ?
CC(C)OC(=O)c1ccccc1C(=O)c1ccc(N)c([N+](=O)[O-])c1 | 11% | 4% | ? | ? | -16% | i
COc1ccc(C(=O)c2ccc(OC)cc2OC)cc1 | -14% | 1% | ? | i | 36% | 15µM*
COc1nc(Nc2ccc(O)cc2)nc(OC(C(F)(F)F)C(F)(F)F)n1 | ? | -64% | i | i | 0% | ?
O=C(Nc1ccc(Cl)cc1)Nc1cccc(C(=O)O)c1 | 1% | -3% | i | i | 8.9µM* | i
CCn1c2ccccc2c2cc(NC(=O)COc3ccc(C)c(C)c3)ccc21 | 62% | 66% | i | ? | 2% | i
Cc1c(C(=O)NCc2ccccn2)sc2nc(-c3ccccc3)cn12 | -14% | -28% | i | i | ? | 9.2µM*
Cc1[nH]c(=O)[nH]c(=O)c1C=CC(=O)NC(CO)CS(=O)Cc1ccccc1 (stereo not given) | 15% | 3% | i | i | / | i
O=C(c1ccc(N2CCCC2)c([N+](=O)[O-])c1)N1CCN(CCO)CC1 | -3% | 7.9µM* | i | i | -3% | i
COc1ccc2[nH]c3c(c2c1)CCN1C(=O)C(CC(=O)NCC24CC5CC(CC(C5)C2)C4)C[C@H](C(=O)N2CCOCC2)[C@@]31C (stereo not given in full) | ? | -18% | i | ? | -12% | i
Cc1ccccc1C(=O)N/N=C/c1ccc(Sc2ccccn2)o1 | 0% | -8% | 21µM* | i | -1% | i
Fc1ccc(COc2ccc(Br)cc2CNCc2ccncc2)cc1 | 5% | -16% | 2.9µM* | i | -29% | i
OC(CN1CCN(Cc2ccccc2)CC1)Cn1c2ccccc2c2ccccc21 (stereo not given) | ? | -59% | 23µM* | i | -15% | ?
CN(C)c1cc[n+](Cc2c(Cl)cccc2Cl)cc1 | ? | -25% | i | i | -25% | 7.3µM*
CC(=O)N1CCc2c(sc3c2c(=O)n(-c2cc(Cl)ccc2C)c(=O)n3C)C1 | 2% | -26% | ? | i | 7% | ?
C=CC[n+]1c(/C=C/c2ccc(OC(C)=O)c(OC)c2)ccc2ccccc21 | -5% | -56% | i | 16µM* | / | ?
COc1ccc(NC2=C(c3ccc(OC)cc3)C(=O)c3ccccc32)cc1 | 1% | 0% | 5.2µM* | i | 20% | i
COC(=O)c1c(S(N)(=O)=O)c2ccccc2n1C | -12% | -3% | i | i | -1% | i
COCCNC(=O)c1nn(-c2ccc(Cl)cc2)nc1CO | -8% | -19% | / | / | / | /
O=C(Nc1ccc2c(c1)OCCO2)C1CCN(S(=O)(=O)c2ccccc2)CC1 | -4% | -5% | i | i | -7% | i
Nc1nc(Nc2cccc(F)c2)nc(NCc2ccco2)c1[N+](=O)[O-] | ? | -24% | ? | i | -4% | ?
SMILES | TGFb inhibitor | HepG2 viability | KB-V1 MDR tox | S2 tox | ATXN2 expr inh | KB-3-1 cytotox
COc1ccc(NC(=O)COc2ccc(N(C)S(=O)(=O)c3ccc(Cl)cc3)cc2)cc1OC | ? | -16% | 0.92µM* | ? | ? | 21µM*
CCC1CN(CCNC(=O)c2ccc(C#CC(C)(C)O)cc2)Cc2cc(OC)ccc2O1 (stereo not given) | / | / | / | i | / | /
COc1ccccc1N1CCN(/N=C/c2ccc(Cl)c([N+](=O)[O-])c2)CC1 | ? | -29% | i | i | / | i
O=C(N/N=C/c1ccc(O)c2ncccc12)c1cccc(Br)c1 | 13µM* | -55% | ? | ? | ? | 2.6µM*
O=C(NCc1ccccc1Cl)C1CCCN1S(=O)(=O)c1ccccc1F (stereo not given) | -3% | -31% | ? | i | -9% | i
Cc1cccc(OCC(=O)Nc2cc(NC(=O)COc3cccc(C)c3C)cc(C(=O)O)c2)c1C | -24% | -30% | i | i | / | i
NC(Cc1ccc(F)cc1)c1csc(Nc2cc(Oc3ccccc3)ncn2)n1 (stereo not given) | ? | 13µM* | ? | 28µM* | ? | ?
N#CC1C(=O)c2ccccc2C1c1ccccc1 (stereo not given) | ? | 14µM* | i | ? | ? | i
Cc1ccc(C(=O)Nc2onc3c2CCCC3)cc1 | -18% | -32% | i | ? | 7.9µM* | i
CCC1CN(Cc2cn[nH]c2-c2ccccc2)Cc2cc(OC)ccc2O1 (stereo not given) | / | / | / | i | / | /
O=C(/C=C/c1ccc(S(=O)(=O)N2CCOCC2)cc1)Nc1ccc(F)c(F)c1F | -9% | -13% | 21µM* | i | -3% | ?
OC[C@@H]1CN(Cc2ccc(F)cc2)C[C@H](n2cnc3c(Nc4ccccc4)ncnc32)O1 | 1% | -30% | i | i | 2% | i
CCCCc1c(-c2ccccc2OC)ncn1CCc1ccccc1 | / | / | 12µM* | ? | ? | ?
O=C(CSc1c2c(nc3cc(Cl)ccc13)CCCC2)NCCN1CCOCC1 | -8% | -11% | i | i | -21% | i
COc1ccccc1OCC(=O)Nc1cc(S(=O)(=O)N2CCCCC2)ccc1N1CCCCC1 | -9% | 13% | i | i | -1% | i
COc1ccc(N2CCN(CCCNC(=O)c3ccc4nc(CCc5ccccc5)oc4c3)CC2)cc1 | -14% | -16% | / | / | / | /
Oc1ccc(-c2csc(Nc3ccc4c(c3)OCO4)n2)c(O)c1 | ? | -26% | i | ? | 13% | i
